From PubChem BioAssay
ELG1 repair inh: inhibitors of ELG1-dependent DNA repair in HEK293T cells; Potency, µM (doses to about 46.1 µM), inactives show at the top dose activity change, negative = inhibition, most hits filed as inhibitors; HEK293T ELG1-luciferase reporter, luminescence, 16 h; DNA damage induced by 5-fluorouridine; AID 504467; 330,000 tested, 2.3% active; note: potency is the fitted concentration of half-maximal effect; nearly all actives have a fitted effect of over 55% in size
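Luminescence from the luciferase reporter, measured 30 min after ONE-Glo reagent at room temperature, was the read-out. Beforehand, 2,000 cells per well were exposed for 16 hr at 37 °C to 5-fluorouridine together with compound or vehicle.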
IL-1B inflam inh: inflammasome signaling inhibition, IL-1 beta readout; THP-1 LPS/ATP IL-1B secretion, AlphaLISA, 16 h; hits give low values; activity change, % at 57.5 µM; AID 743279; 360,000 tested, 4.7% active; in the data active = activity change below about -50%; inconclusive = mostly about -30% to -49%
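Secreted IL-1B measured by AlphaLISA bead assay after 16 h compound exposure of THP-1 cells; compounds (final up to 57.5 uM) added 1 h before LPS (250 ng/mL) and ATP (1.25 mM) stimulation; lower signal means less secretion.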
HT1080 IDH1KD tx: HT-1080 IDH1 knockdown cell toxicity (counter line); HT-1080 IDH1 knockdown viability, ATP luminescence, 48 h; Potency, µM (series often up to 46.1 µM), without a hit: top-dose activity, negative = toxicity, hits mostly cytotoxic; 360,000 tested, 2% active;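 note: potency is the fitted concentration of half-maximal effect; 0% = DMSO wells and -100% = cell-free medium wells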
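Assay cells: HT-1080 with IDH1 knockdown, 750 per well, RPMI/5% FBS. Exposure: 48 h at 37 °C following 2 h pre-incubation. Read: CellTiter-Glo luminescence; fitted concentration-response, curve class assigned.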
DT40 TDP1 no CPT: qHTS for Inhibitors of human tyrosyl-DNA phosphodiesterase 1 (TDP1): qHTS in cells in absence of CPT. DT40 Tdp1-/- hTDP1 cells, no CPT, ATP luminescence, 48 h. Potency, µM (titrated, usually from 46.2 µM), for inactives: at the highest dose activity change, negative = growth inhibition, actives largely listed as inhibitors. 420,000 tested, 15% active. AID 686978, 2013; note: potency is the fitted concentration of half-maximal effect; nearly all actives have a fitted effect of over 55% in size
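A cellular qHTS used chicken DT40 cells lacking endogenous Tdp1 but carrying stably transfected human TDP1. Compounds were applied without camptothecin, and cell growth kinetics were judged by ATP-dependent luminescence after ≥48 hr.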
HT1080-NT tox: kills 2HG-producing HT-1080-NT fibrosarcoma cells | 360,000 tested, 1.6% active | HT-1080-NT fibrosarcoma viability, CellTiter-Glo ATP luminescence, 48 h | Potency, µM (highest dose often 46.1 µM), for the others: top-dose activity, negative = less viability, actives largely listed as cytotoxic;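 note: NT is the 2HG producing partner of a matched IDH1 knockdown line; potency is the fitted concentration of half-maximal effect; 0% = DMSO-treated cells and -100% = media-only wells without cells; nearly all actives have a fitted effect of over 55% in size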
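Viability of the 2HG-overproducing fibrosarcoma line after 48 hours of compound exposure at 37 degrees C was determined by luminescence with CellTiter-Glo, and concentration-effect curves were then fitted and categorized.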
DT40 TDP1 CPT: growth inhibition of DT40 Tdp1-/-;hTDP1 cells with camptothecin (screen for TDP1 inhibitors) | chicken DT40 Tdp1-/-;hTDP1 cells + 20 nM CPT, ATP luminescence, 48 h | Potency, µM (doses to about 46.2 µM), without a hit: at the top dose activity change, negative = growth inhibition, hits mostly inhibitors | 420,000 tested, 12% active; note: potency is the fitted concentration of half-maximal effect; nearly all actives have a fitted effect of over 55% in size
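Chicken DT40 Tdp1-/- cells stably complemented with human TDP1 were seeded at 400 cells/well in medium containing 20 nM camptothecin, exposed to pin-transferred compounds, and grown at 37 °C for at least 48 hr. Viability was read as ATP luminescence.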
Starred values were filed as active, the others as inactive; ? = inconclusive; . = not tested or not shown. Sampled rows, rich in hits. Any-hit rate of the full collection: about 19%. Unless noted, calls come from the whole dose curve; as a rule, active = well fitted curve in the direction sought with a large enough effect; inconclusive = small, poorly fitted or top-dose-only effect, or another doubt; inactive = no such curve, though single readings can be large; an effect the other way counts as inactive or inconclusive. Unless noted, % is set by controls: 0 for no effect and ±100 for the full control effect.

SMILES	ELG1 repair inh	IL-1B inflam inh	HT1080 IDH1KD tx	DT40 TDP1 no CPT	HT1080-NT tox	DT40 TDP1 CPT
Cc1cccc(N2C(=O)CC(Sc3nc(C)c4c(n3)CCCC4)C2=O)c1 (stereo not drawn)	0%	5	10µM*	-14%	7.1µM*	?
CCC(C)Cn1cnc2c(SCc3ccccc3F)nc(N)nc21 (stereo not drawn)	.	-56*	-22%	21µM*	-22%	?
O=S(=O)(c1ccc(Cl)cc1)c1nc(-c2ccccc2F)oc1NCc1ccccc1	.	.	.	18µM*	.	?
O=C(NNC1=C(C(=O)C(F)(F)F)CCC1)c1cccc(O)c1	-19%	20	18µM*	?	?	?
COc1ccc(-c2cn[nH]c2-c2ccc(OCc3ccccc3)cc2O)cc1OC	13µM*	-101*	13µM*	18µM*	?	16µM*
CCNC(=O)C1(C)CCN(C(=O)c2c(F)ccc(C)c2F)C1 (stereo not drawn)	.	-16	11%	5%	18%	-2%
Cc1ccc(NC(=O)Cn2c(=O)n(-c3ccc(C)cc3)c(=O)c3c2cnn3C)cc1	.	.	.	-1%	.	-12%
CCc1ccc(CN(C)C(=O)c2cc(COc3c(F)cccc3F)on2)cc1	11%	-58*	17%	16µM*	7%	23µM*
Cc1ccc(C(=O)c2c(N)c(C(=O)Nc3ccccc3Cl)c3ccccn23)cc1	.	.	.	-8%	.	-22%
Cc1cccc(/C=N/NC(=O)c2cc(C3CC3)nc3ccccc23)n1	-1%	45	1%	-18%	0%	-9%
Cc1cc(C)cc(NC(=O)C2CCCN(c3nnc(C)c4c(C)n(-c5ccccc5)nc34)C2)c1 (stereo not drawn)	.	.	.	15µM*	.	23µM*
O=C(C1c2ccccc2Oc2ccccc21)N1CCN(c2ccc(Cl)cc2)CC1	?	?	?	15µM*	?	?
C[C@H](CO)N1C[C@H](C)[C@@H](CN(C)CC2CCCCC2)Oc2c(NC(=O)Cc3ccccc3)cccc2C1=O	?	-70*	-19%	16µM*	-12%	15µM*
COC(=O)c1nccc2c1[nH]c1ccccc12	-1%	-18	0%	23µM*	8%	?
COc1nc(Nc2ccccc2)nc(OC)n1	.	1	-2%	?	0%	0%
COCCCNC(=S)NNC(=O)C1CC1c1ccc(C(C)(C)C)cc1 (stereo not drawn)	?	8	-11%	8.2µM*	-14%	12µM*
Nc1c(C(=O)N/N=C/c2ccc(F)cc2)oc2nc(-c3ccccc3)cc(-c3ccco3)c12	-25%	.	21µM*	10µM*	?	23µM*
COc1ccc(N(CC(=O)N2CCc3ccccc32)S(=O)(=O)c2c(C)n[nH]c2C)cc1	-16%	-54*	-4%	?	-1%	-29%
CCNC(=S)N(CCc1c(C)[nH]c2ccc(Cl)cc12)Cc1ccco1	-18%	-59*	?	?	?	?
CC(C)NC(=S)n1cc(C(=O)c2cc(Cl)cc(Cl)c2O)cn1	-14%	39	-21%	-6%	-8%	-1%
O=c1c(Cc2c(F)cccc2Cl)c(O)ccn1CCc1ccccn1	1%	1	9%	4%	15%	-19%
Cc1cc(NC(=O)c2cccc(COc3ccc(Br)cc3)c2)no1	?	39	-19%	8%	-24%	-2%
CCNC(=S)NNc1nncc2ccccc12	14%	-7	-4%	?	11%	?
O=C(/C=C/c1cccs1)Nc1cccc(NC(=O)/C=C/c2cccs2)n1	16µM*	-4	-25%	8.2µM*	-10%	12µM*
COc1ccc(S(=O)(=O)N(C)C[C@H]2Oc3ncc(Br)cc3C(=O)N([C@@H](C)CO)C[C@@H]2C)cc1	.	29	11%	12µM*	-13%	?
SMILES	ELG1 repair inh	IL-1B inflam inh	HT1080 IDH1KD tx	DT40 TDP1 no CPT	HT1080-NT tox	DT40 TDP1 CPT
COc1cc(OC)c(NC(=O)c2nn(-c3ccc(C)cc3)c(=O)c3c2c2ccccc2n3C)cc1Cl	.	.	.	-1%	.	8%
CCOC(=O)c1cc2c(=Cc3ccc(N(C)C)cc3)c3ccccc3n2[n+]1C	.	-101*	8.2µM*	0.46µM*	?	0.58µM*
COc1ccc(OC)c(/C=N/NC(=O)c2cc3c(OC)cccc3[nH]2)c1	0%	-29	-7%	?	-3%	-22%
O=C(Oc1ccccc1)N1CCC2(CC1)CCN(c1ccccn1)CC2	.	.	.	?	.	16µM*
COc1ccc2c(CNC3CCC(C)CC3)c(C(=O)O)n(Cc3ccc(F)cc3)c2c1 (stereo not drawn)	.	.	.	16µM*	.	?
CCOC(=O)c1c(NC(=O)c2cc(=O)c3c(C)cc(C)cc3o2)sc2c1CCC2	.	.	.	0%	.	-4%
CCCCc1ccc(NC(=O)C(C)CC)cc1 (stereo not drawn)	?	?	5%	-10%	9%	-20%
O=C(NCc1cnc2ccccn12)C1CCC(=O)N(Cc2ccccc2F)C1 (stereo not drawn)	7%	-6	-1%	0%	3%	-7%
Cc1ccc(OCCCCn2ccnc2C)c(C)c1	12µM*	-56*	-16%	?	-25%	?
CCOc1ccc(C(=O)NCC(c2cccs2)S(=O)(=O)c2ccccc2)cc1 (stereo not drawn)	.	.	.	?	.	29µM*
CC(C)OC(=O)CC(=O)c1sc2nc3c(cc2c1N)CN(C)CC3	12%	11	9%	?	15%	?
O=c1c(-c2ccccc2)nc2cnc(N3CCOCC3)nc2n1-c1ccccc1	.	.	.	-4%	.	4%
COCCCNC(=O)/C(C#N)=C/c1ccc(F)cc1	3%	-6	25%	-1%	9%	9%
O=C(CN1CCN(c2ccc(O)cc2)CC1)Nc1ccc(SC(F)F)cc1	9.2µM*	-9	-14%	?	-3%	?
COc1ccc(OCC(=O)NCC(c2ccc(OC)cc2)N2CCOCC2)cc1 (stereo not drawn)	.	.	.	?	.	-15%
O=C(CNC(=O)c1cccs1)N=Nc1c(O)[nH]c2ccc([N+](=O)[O-])cc12	-1%	-11	-6%	-14%	-6%	-11%
O=C(C[C@H]1C/C=C\CC[C@@H](Cc2ccc(F)cc2)C(=O)OC[C@H]2CCCN2C1=O)NCCO	8%	-1	9%	-9%	16%	-19%
COc1ccc(N2CC(c3nc(-c4ccccc4C)no3)CC2=O)cc1Cl (stereo not drawn)	.	.	.	-22%	.	-22%
Cc1ccc(C)c(N2CCN(C(=O)CCNC(=O)Cn3ccc4ccccc4c3=O)CC2)c1	2%	-1	0%	?	7%	-17%
CCC(=O)OCC(=O)N=c1sccn1Cc1ccccc1Cl	14%	-5	2%	-5%	-2%	-2%
Cc1c(NC(=O)COC(=O)CSc2ccc([N+](=O)[O-])cc2)c(=O)n(-c2ccccc2)n1C	5%	-3	0%	-1%	3%	-3%
